# In PubChem BioAssay (EPA / NIEHS):
# Active and inactive are the calls of the source. The calls were made as follows: active = hit-call score of the fitted dose curve at least 0.9, where 1 is the maximum; inactive = score below 0.9.
# Tests used:
# [1] = read-out: Vascular endothelial growth factor receptor 2 (Homo sapiens) (UniProt P35968); test: BSK_4H_VEGFRII: BioMAP Diversity Plus: 4H Assay for Vascular endothelial growth factor receptor 2 (VEGFR2) Biomarker Activity (AID 2283031); conditions: primary human endothelial cells (HUVEC); actives raise or lower the signal;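 as to AC50: cell-surface VEGFR2 protein level quantified by ELISA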
# Summary of the method: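 ELISA read-out of VEGFRII in primary human umbilical vein endothelium, taken 24 h after chemical treatment. Responses are expressed relative to DMSO, with bidirectional fitting.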
# [2] = read-out: Human Leukocyte Antigen - DR isotype (HLADR), HLA-DRA (gene 3122); test: BSK_BE3C_HLADR: BioMAP Diversity Plus: BE3C Assay for Human Leukocyte Antigen - DR isotype (HLADR) Biomarker Activity (AID 2283032); conditions: primary human bronchial epithelial cells; actives raise or lower the signal
# Summary of the method: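 BioMAP BE3C format: human bronchial epithelium, 24 h compound treatment, ELISA detection of HLA-DR, with bidirectional analysis relative to DMSO.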
# [3] = read-out: Vascular cell adhesion molecule 1 (VCAM1), VCAM1 (gene 7412); test: BSK_4H_VCAM1: BioMAP Diversity Plus: 4H Assay for Vascular cell adhesion molecule 1 (VCAM1) Biomarker Activity (AID 2283033); conditions: primary human endothelial cells (HUVEC); actives raise or lower the signal;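 as to outcome: cell-surface VCAM-1 protein measured by ELISA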
# Summary of the method: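 In this human endothelial (HUVEC) system, biomarker ELISA was run 24 h after compound addition, and total protein in parallel wells was assessed by SRB at 560 nm; DMSO served as negative control.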
# [4] = read-out: Interferon-gamma inducible Protein 10 (IP10), CXCL10 (gene 3627); test: BSK_BE3C_IP10: BioMAP Diversity Plus: BE3C Assay for Interferon-gamma inducible Protein 10 (IP10) Biomarker Activity (AID 2283034); conditions: primary human bronchial epithelial cells; actives raise or lower the signal
# Summary of the method: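 BE3C cells (human bronchial epithelial, primary); 24 h exposure; ELISA for IP-10; DMSO-referenced bidirectional fit.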
# [5] = read-out: Monokine induced gamma interferon (MIG), CXCL9 (gene 4283); test: BSK_BE3C_MIG: BioMAP Diversity Plus: BE3C Assay for Monokine induced gamma interferon (MIG) Biomarker Activity (AID 2283035); conditions: primary human bronchial epithelial cells; actives raise or lower the signal;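 as to outcome: MIG protein measured by ELISA in BE3C cultures after 24 h of dosing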
# Summary of the method: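 hu bronchial epithelial 1° cells, 24 h cpd; MIG by ELISA; bidirectional fit, DMSO = baseline.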
# [6] = read-out: Transforming growth factor beta 1 (TGFb1), TGFB1 (gene 7040); test: BSK_BE3C_TGFb1: BioMAP Diversity Plus: BE3C Assay for Transforming growth factor beta 1 (TGFb1) Biomarker Activity (AID 2283036;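 as to outcome: TGF-b1 protein level measured by ELISA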); conditions: primary human bronchial epithelial cells; actives raise or lower the signal
# Summary of the method: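 TGF-b1 measured via ELISA, 24 h after chemical dosing of human bronchial epithelial cells (BE3C). Overt cytotoxicity assessed in parallel by SRB (0.1%, TCA-fixed, 560 nm); analysis bidirectional relative to DMSO.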
# [7] = read-out: Plasminogen activator inhibitor-1 (PAI1), SERPINE1 (gene 5054); test: BSK_BE3C_PAI1: BioMAP Diversity Plus: BE3C Assay for Plasminogen activator inhibitor-1 (PAI1) Biomarker Activity (AID 2283037); conditions: primary human bronchial epithelial cells; actives raise or lower the signal
# Summary of the method: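 In this multiplexed primary-cell system, bronchial epithelial cells receive test chemical and are sampled at 24 h. PAI-1 is read by ELISA, with DMSO serving as negative control for bidirectional fitting.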
# [8] = read-out: urokinase plasminogen activator (uPA), PLAU (gene 5328); test: BSK_BE3C_uPA: BioMAP Diversity Plus: BE3C Assay for urokinase plasminogen activator (uPA) Biomarker Activity (AID 2283038); conditions: primary human bronchial epithelial cells; actives raise or lower the signal;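 as to outcome: uPA protein level quantified by ELISA in cell cultures; uPA read one day after compound addition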
# Summary of the method: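 Bronchial epithelial cells (human, primary); chemical 24 h; uPA by ELISA; bidirectional fit vs DMSO. SRB (0.1%, after 10% TCA fixation, 560 nm) in parallel cultures for cytotoxicity.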
# [9] = read-out: Urokinase-type plasminogen activator receptor (uPAR), PLAUR (gene 5329); test: BSK_BE3C_uPAR: BioMAP Diversity Plus: BE3C Assay for Urokinase-type plasminogen activator receptor (uPAR) Biomarker Activity (AID 2283039); conditions: primary human bronchial epithelial cells; actives raise or lower the signal;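 as to outcome: uPAR protein level measured by ELISA on the cells; cells exposed to compound for one day before measurement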
# Summary of the method: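 Chemically treated human bronchial epithelial cells (lung primary) are assayed for uPAR by ELISA after 24 h, with data fitted in both directions using DMSO as negative control.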
# [10] = read-out: Interleukin-6 (IL6), IL6 (gene 3569); test: BSK_CASM3C_IL6: BioMAP Diversity Plus: CASM3C Assay for Interleukin-6 (IL6) Biomarker Activity for (AID 2283040); conditions: primary human coronary artery smooth muscle cells; actives raise or lower the signal
smiles,measurement,setting,value
CC(C)(c1ccccc1)c1ccc(O)c(C(C)(C)c2ccccc2)c1,AC50,[1],7.22 µM (active)
same,AC50,[2],13.6 µM (active)
same,AC50,[3],8.48 µM (active)
same,AC50,[4],12 µM (active)
same,AC50,[5],22.7 µM (active)
same,AC50,[6],16.8 µM (active)
same,AC50,[7],14.3 µM (active)
same,AC50,[8],16.2 µM (active)
same,AC50,[9],29.3 µM (active)
same,AC50,[10],26.4 µM (active)
CCOP(=S)(OCC)Oc1ccc(S(C)=O)cc1 (configuration not stated),outcome,[1],inactive
same,outcome,[2],inactive
same,outcome,[3],inactive
same,outcome,[4],inactive
same,outcome,[5],inactive
same,outcome,[6],inactive
same,outcome,[7],inactive
same,outcome,[8],inactive
same,outcome,[9],inactive
same,outcome,[10],inactive
CCOP(=S)(OCC)SCSP(=S)(OCC)OCC,outcome,[1],inactive
same,outcome,[2],inactive
same,outcome,[3],inactive
same,outcome,[4],inactive
same,outcome,[5],inactive
same,outcome,[6],inactive
same,outcome,[7],inactive
same,outcome,[8],inactive
same,outcome,[9],inactive
same,outcome,[10],inactive
Cn1sc(Cl)cc1=O,outcome,[1],inactive
same,outcome,[2],inactive
same,AC50,[3],20 µM (active)
same,outcome,[4],inactive
same,outcome,[6],inactive
same,outcome,[7],inactive
same,outcome,[8],inactive
same,outcome,[9],inactive
same,AC50,[10],20 µM (active)
ClC1(Cl)C2(Cl)C3(Cl)C4(Cl)C(Cl)(Cl)C5(Cl)C3(Cl)C1(Cl)C5(Cl)C24Cl (configuration not stated),outcome,[1],inactive
same,outcome,[2],inactive
same,outcome,[4],inactive
same,outcome,[5],inactive
same,outcome,[6],inactive
same,outcome,[7],inactive
same,outcome,[8],inactive
same,outcome,[9],inactive
same,outcome,[10],inactive
COC(=O)c1sccc1S(=O)(=O)NC(=O)Nc1nc(C)nc(OC)n1,outcome,[1],inactive
same,outcome,[2],inactive
same,outcome,[3],inactive
same,outcome,[4],inactive
same,outcome,[6],inactive
same,outcome,[7],inactive
same,outcome,[8],inactive
same,outcome,[9],inactive
same,outcome,[10],inactive
COP(=S)(OC)Oc1ccc(S(=O)(=O)N(C)C)cc1,outcome,[1],inactive
same,outcome,[2],inactive
same,outcome,[4],inactive
same,outcome,[5],inactive
same,outcome,[6],inactive
same,outcome,[7],inactive
same,outcome,[8],inactive
same,outcome,[9],inactive
same,outcome,[10],inactive
O=c1[nH]c(=O)[nH]c(=O)[nH]1,outcome,[1],inactive
same,outcome,[2],inactive
same,outcome,[3],inactive
same,outcome,[4],inactive
same,outcome,[5],inactive
same,outcome,[6],inactive
same,outcome,[7],inactive
same,outcome,[8],inactive
same,outcome,[9],inactive
same,outcome,[10],inactive
O=[N+]([O-])c1ccc2c3c(cccc13)CC2,outcome,[1],inactive
same,outcome,[2],inactive
same,outcome,[3],inactive
same,outcome,[4],inactive
same,outcome,[5],inactive
same,outcome,[6],inactive
same,outcome,[7],inactive
same,outcome,[8],inactive
same,AC50,[9],1.19 µM (active)
same,outcome,[10],inactive
O=C1C2(Cl)C3(Cl)C4(Cl)C(Cl)(Cl)C5(Cl)C3(Cl)C1(Cl)C5(Cl)C24Cl (configuration not stated),AC50,[1],5.18 µM (active)
same,AC50,[2],7.65 µM (active)
same,AC50,[3],8.36 µM (active)
same,AC50,[4],7.91 µM (active)
same,AC50,[6],5.28 µM (active)
same,AC50,[7],8.29 µM (active)
same,AC50,[8],5.32 µM (active)
same,AC50,[9],6.12 µM (active)
same,AC50,[10],33.5 µM (active)
COc1cc(-c2ccc(N)c(OC)c2)ccc1N,outcome,[1],inactive
same,outcome,[2],inactive
same,outcome,[3],inactive
same,outcome,[4],inactive
same,outcome,[5],inactive
same,outcome,[6],inactive
same,outcome,[7],inactive
same,outcome,[8],inactive
same,outcome,[9],inactive
same,outcome,[10],inactive
NC(=S)Nc1ccccc1,outcome,[1],inactive
same,outcome,[2],inactive
same,outcome,[3],inactive
same,outcome,[4],inactive
same,outcome,[5],inactive
same,outcome,[6],inactive
same,outcome,[7],inactive
same,outcome,[8],inactive
same,outcome,[9],inactive
same,outcome,[10],inactive
COC(=O)Cc1ccccc1,outcome,[1],inactive
same,outcome,[2],inactive
same,outcome,[3],inactive
same,outcome,[4],inactive
same,outcome,[5],inactive
same,outcome,[7],inactive
same,outcome,[8],inactive
same,outcome,[9],inactive
same,outcome,[10],inactive
CCN1CCC2(CC1)COc1cc3c(cc12)N(C(=O)c1ccc(-c2ccc(-c4nnc(C)o4)cc2C)cc1)CC3,outcome,[1],inactive
same,AC50,[2],10.5 µM (active)
same,AC50,[3],27.8 µM (active)
same,AC50,[4],14.4 µM (active)
same,outcome,[6],inactive
same,AC50,[7],12.5 µM (active)
same,AC50,[8],18.7 µM (active)
same,AC50,[9],18.7 µM (active)
same,AC50,[10],31.7 µM (active)
Oc1c(I)cc(I)cc1I,AC50,[1],12.5 µM (active)
same,AC50,[2],3.97 µM (active)
same,AC50,[3],20 µM (active)
same,AC50,[4],4.41 µM (active)
same,outcome,[6],inactive
same,AC50,[7],1.83 µM (active)
same,outcome,[8],inactive
same,AC50,[9],2.31 µM (active)
same,outcome,[10],inactive
